{
  "source": "PubChem BioAssay (NCATS)",
  "note": "“And” between values parts separate entries of the source, which are not always exact repeats. Identical values can stand only once. Results filed as inconclusive are left out. Unmarked numbers belong to inactive results. The source made the active and inactive calls. Calls follow the shape of the dose curve; as a rule, active = well fitted activation curve with a large enough effect; inconclusive = small, poorly fitted or top-dose-only effect; inactive = no such curve, though single readings can be large or run the other way. Potency is read from the fitted curve at half-maximal effect.",
  "data": [
    {"target": "Cellular tumor antigen p53 (Homo sapiens) (UniProt P04637)", "sequence (P04637 whole entry, looked up)": "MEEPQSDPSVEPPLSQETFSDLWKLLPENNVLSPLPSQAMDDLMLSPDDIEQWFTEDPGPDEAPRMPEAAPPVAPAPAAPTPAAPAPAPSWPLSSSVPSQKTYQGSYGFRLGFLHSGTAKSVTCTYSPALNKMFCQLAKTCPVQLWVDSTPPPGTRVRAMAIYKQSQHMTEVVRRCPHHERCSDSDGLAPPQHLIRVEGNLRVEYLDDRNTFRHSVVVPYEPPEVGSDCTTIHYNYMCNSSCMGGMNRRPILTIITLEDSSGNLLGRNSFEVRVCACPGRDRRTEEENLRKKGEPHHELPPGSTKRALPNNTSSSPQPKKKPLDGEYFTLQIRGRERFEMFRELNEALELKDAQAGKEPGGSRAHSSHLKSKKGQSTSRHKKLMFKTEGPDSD", "experiment": "Primary qHTS for small molecule compounds that upregulate eGFP-tagged delta133p53alpha (in N-terminal) cells. (AID 2060322); also: nearly all actives have a fitted effect of over 75% in size;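 as to activation: cells pre-induced with doxycycline then dosed without doxycycline; series mostly up to about 56 µM; 0% = DMSO vehicle and 100% = reference activator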", "details": "NCI-H358 eGFP-delta133p53alpha fluorescence, 24 h; activation: active compounds read high", "description": "Assay Development and Screening Technology\nNational Center for Advancing Translational Sciences (NCATS),\nNational Institute of Health (NIH), Rockville, Maryland\nCellular senescence (CS) is one of the hallmarks of aging and age-related diseases. Senescent cells are characterized by an irreversible growth arrest, an increase in senescence-associated beta-galactosidase (SA-beta-gal) activity and p16INK4a expression, an activation of the DNA damage response pathways, and the emergence of a senescence-associated secretory phenotype (SASP).\nDelta133p53alpha, a human/primate-specific p53 protein isoform, delays or inhibits the induction of CS and SASP in various types of human cells, including progeria-derived fibroblasts, primary normal astrocytes, and CD8+ T lymphocytes. Induction of delta133p53alpha with small molecule compounds may provide therapeutic opportunities for inhibition of senescence/SASP-associated pathologies in progeria syndromes, astrocyte-mediated neuroprotection in neurodegenerative diseases, and possibly prevention and treatment of a wider range of senescence- and aging-associated diseases.\nHere we report the development and validation of a cell-based quantitative high throughput screening (qHTS) assay in 1,536-well format. This qHTS assay uses the NCI-H358 cell line with doxycycline-inducible expression of enhanced green fluorescent protein (eGFP)-tagged delta133p53alpha, which allows efficient and highly quantitative measurement of the protein levels.\nPROTOCOL TABLE (as described by Inglese J, Shamu CE and Guy RK. 2007)\nSEQUENCE No. (e.g., 1, 2, 3, etc.); […] (e.g., Cells, Incubation, Reagent, etc.); VALUE; DESCRIPTION.\n1; Cells; 4uL; 800 doxycycline treated cells / well in doxycycline-free media, 1536-well black, clear-bottom low base Aurora microplates.\n2; Compounds; 23 nL; Kalypsis pin tool (Wako) equipped with 1536-well pin heads, 5-azacytidine positive control.\n3; Incubation; 24 hr; 37C, 5% CO2; 95% relative humidity.\n4; Aspiration; 1x; BioTek EL406 washer dispenser (Agilent).\n5; Fixing; 3.5% paraformaldehyde, BioTek EL406 washer dispenser (Agilent).\n6; Washing; 1x PBS; BioTek EL406 washer dispenser (Agilent).\n7; Nuclei staining; 1:1000 dilution of Hoechst 33342 (Thermofisher), BioTek EL406 washer dispenser (Agilent).\n8; Incubation; 20 min; in the dark at room temperature.\n9; Washing; 2x, 1x PBS (ThermoFisher), BioTek EL406 washer dispenser (Agilent).\n10; Reagent; 10 uL; 1x PBS per well, sealed with clear adhesive tape.\nNOTES (numbers refer to sequence numbers above).\n1. NCI-H358 cells expressing eGFP-tagged delta133p53alpha were grown in T75 culture flasks and treated with doxycycline for 24h, at 10 ng/ml for eGFP-D133p53a cells (N-terminal cell) and 100 ng/ml for D133p53a-eGFP cells (C-terminal cells). Cells were trypsinized, counted using a Counted 3 Automated Cell Counter (Thermo Fisher), and diluted to a concentration of 200,000 cells/ml. A Multidrop Combi Reagent Dispenser (ThermoFisher) was used to dispense 800 cells/well in […] of doxycycline-free media, into 1536-well black/clear bottom low base plates (AuroraMicroplates).\n2. After plating cells, 23 nl of compound library, DMSO vehicle control or positive control (5-azacytidine) were transferred by Pin Tool (Wako). The plate map layout was the same for each plate: (column 1) non-doxycycline treated cells + DMSO vehicle control; (column 2) doxycycline treated cells + DMSO vehicle control baseline; (column 3) doxycycline treated cells + positive control 57.5 uM final concentration 5-azacytidine; (column 4) doxycycline treated cells + serial dilution of 5-azacytidine, 16-point 1:2 titration spanning 1.8 nM to […] final concentration; (columns 5-48) doxycycline treated cells + titration of library compounds.\n3. Cells were incubated at 37 °C, 5 % CO2, 95% RH with breathable metal lid for 24h.\n4-10. […] After two washes, 10 ul of 1X PBS (Thermo Fisher) was dispensed to each well. Clear adhesive plate seals (VWR) were applied and plates stored at 4 °C.\n11. […]", "values": [
      {"smiles": "Cc1c(C(N)=O)cc([N+](=O)[O-])cc1[N+](=O)[O-]", "activation": "-8.37%"},
      {"smiles": "Cc1oncc1C(=O)Nc1ccc(C(F)(F)F)cc1", "activation": "-3.35% and -18.5% and -19%"},
      {"smiles": "Fc1ccc(-c2nc(-c3ccccc3F)[nH]c2-c2ccncc2)cc1", "activation": "17%"},
      {"smiles": "COc1cc(-c2nn(C3CCC(N4CCN(C(C)=O)CC4)CC3)c3ncnc(N)c23)ccc1NC(=O)c1cc2ccccc2n1C", "note": "(stereo not given)", "activation": "17.1%"},
      {"smiles": "CC(OC1OCCN(Cc2n[nH]c(=O)[nH]2)C1c1ccc(F)cc1)c1cc(C(F)(F)F)cc(C(F)(F)F)c1", "note": "(stereo not given)", "activation": "20.5%"},
      {"smiles": "COc1cc(C(C)C)c(Oc2cnc(N)nc2N)cc1I", "activation": "3.67%"},
      {"smiles": "C=C1C(OC(C)=O)CCC2(C)CC3(O)OC(=O)C(C)=C3CC12", "note": "(stereo not given)", "activation": "-3.57%"},
      {"smiles": "CC(NC(=O)c1ccccc1N=Cc1c(O)ccc2ccccc12)c1ccccc1", "note": "(stereo not given)", "Potency": "43.2 µM (active)"},
      {"smiles": "C#CC(N)CCC(=O)O", "note": "(stereo not given)", "activation": "-41.5%"},
      {"smiles": "Cc1n[nH]c(C)c1Cc1sc2c(c1C(=O)N1C[C@H](O)CO1)c(=O)n(C)c(=O)n2CC(C)C", "activation": "19.3% and -2.33%"},
      {"smiles": "COc1c(C)c2c(c(O)c1C/C=C(\\C)CCC(=O)O)C(=O)OC2", "activation": "7.34%"},
      {"smiles": "C[C@H]1CC[C@@]2(OC1)O[C@H]1CC3C4CC=C5C[C@H](O)C[C@@H](O[C@@H]6O[C@@H](C)[C@H](O)[C@@H](O)[C@H]6O[C@@H]6O[C@@H](C)[C@H](O)[C@@H](O)[C@H]6O)[C@]5(C)C4CC[C@]3(C)[C@H]1[C@@H]2C", "note": "(stereo not given in full)", "activation": "-13.7%"},
      {"smiles": "C=C1C(=O)OC2/C=C(\\CO)CC/C=C(\\C=O)CC(OC(=O)CC(C)C)C12", "note": "(stereo not given)", "Potency": "14.8 µM (active)"},
      {"smiles": "COc1cc(/C=C/C(=O)OC[C@H]2O[C@@H](OC3OC=C(C(=O)O)C4C(O)CC(C)(O)C34)[C@H](O)[C@@H](O)[C@@H]2O)cc(OC)c1O", "note": "(stereo not given in full)", "activation": "-12.2%"},
      {"smiles": "C=C(C)C(O)COc1ccc(CC(=O)O)cc1", "note": "(stereo not given)", "activation": "8.93%"},
      {"smiles": "Nc1ccc(S(N)(=O)=O)cc1", "activation": "-29.9% and 4.8%"},
      {"smiles": "C[C@]12C=CC(=O)C=C1CC[C@H]1[C@@H]3C[C@@H](O)[C@](O)(C(=O)CO)[C@@]3(C)C[C@H](O)[C@@]12F", "activation": "10.9% and -4.1%"},
      {"smiles": "N.N.O=C(O)C1(C(=O)O)CCC1.[Pt+2]", "activation": "-8.5%"},
      {"smiles": "COc1cc2nc(N3CCCC3)nc(NCCCCCN3CCCC3)c2cc1OC", "Potency": "30.6 µM (active)"},
      {"smiles": "c1ccc(-c2ccccn2)nc1", "activation": "-21.2%"},
      {"smiles": "C=CC(C)(O)CC/C=C(\\C)C1CC=C(C)C(=O)O1", "note": "(stereo not given)", "activation": "-9.82%"},
      {"smiles": "CC(=O)[C@H]1CC[C@H]2[C@@H]3C=CC4=CC(=O)CC[C@@]4(C)[C@@H]3CC[C@]12C", "activation": "-8.47% and 12.4%"},
      {"smiles": "C[C@]1(OC(=O)/C=C/c2ccccc2)C[C@@H](O)[C@]2(O)C=CO[C@@H](O[C@@H]3O[C@H](CO)[C@@H](O)[C@H](O)[C@H]3O)[C@@H]21", "activation": "-8.93%"},
      {"smiles": "C=C[C@]1(C)C[C@H](O)[C@H]2C(=C)C(=O)O[C@@H]2[C@H]1C(=C)CO", "activation": "17.9%"},
      {"smiles": "C[C@@H]1O[C@@H](O[C@H]2[C@H](OC(=O)C34CCC(C)(C)CC3C3=CCC5C6(C)CC(O)C(O[C@@H]7O[C@H](CO)[C@@H](O)[C@H](O)[C@H]7O)C(C)(C(=O)O)C6CCC5(C)C3(CO)CC4)O[C@H](C)[C@H](O)[C@@H]2O)[C@H](O)[C@H](O)[C@H]1O[C@@H]1OC[C@@H](O)[C@H](O)[C@H]1O", "note": "(stereo not given in full)", "activation": "-12.5%"},
      {"smiles": "CCCCCCc1ccc(O)cc1O", "activation": "3.35%"},
      {"smiles": "CC(C(=O)O)c1ccc2c(c1)Cc1cccnc1O2", "note": "(stereo not given)", "activation": "-30.1%"},
      {"smiles": "O=C(O)C1=CCCN(CCON=C(c2ccccc2)c2ccccc2)C1", "activation": "20.9%"},
      {"smiles": "COC(=O)C1=COC(O[C@@H]2O[C@H](CO)[C@@H](O)[C@H](O)[C@H]2O)/C(=C\\COC(=O)/C=C/c2ccccc2)C1CC(=O)OCCc1ccc(O)cc1", "note": "(stereo not given in full)", "activation": "-0.763%"},
      {"smiles": "CCC(Sc1nnc2c(n1)[nH]c1ccccc12)C(=O)N1c2ccccc2Sc2ccccc21", "note": "(stereo not given)", "activation": "12.3%"},
      {"smiles": "CC1CCC2C(C)(C)CC(C)(CO)C2(O)C1C(=O)O", "note": "(stereo not given)", "activation": "15.3%"},
      {"smiles": "CC(=O)/C=C/C1(O)C(C)(C)CC(O)CC1(C)O", "note": "(stereo not given)", "activation": "12.2%"},
      {"smiles": "CC(C)COC(=O)c1ccc(N)cc1", "activation": "2.82%"},
      {"smiles": "NC(=O)CCCSc1nc(N)nc(-c2c(Cl)cc3c4c(cccc24)COC3)n1", "activation": "-8.59%"},
      {"smiles": "CN(C)CCN1CCN(c2cccc(Cl)c2)C1=O", "activation": "-13%"},
      {"smiles": "CCCO[C@@H]1O[C@H](CO)[C@@H](O)[C@H](O)[C@H]1O[C@@H]1OC[C@@H](O)[C@H](O)[C@H]1O", "activation": "-15.3%"},
      {"smiles": "CN1CCN(C(=O)C2CCCCC2)CC1", "activation": "-11.7%"},
      {"smiles": "C[C@]12C[C@@H](O)[C@@H]3C[C@@]1(O[C@@H]1O[C@H](CO)[C@@H](O)[C@H](O)[C@H]1O)[C@]3(COC(=O)c1ccccc1)C(=O)O2", "activation": "25.9%"},
      {"smiles": "CC1CC(=O)C2=C(O1)OC1(C)CCC3C(C)(C)C4OC4C(=O)C3(C)C1C2", "note": "(stereo not given)", "activation": "16.1%"},
      {"smiles": "CCN(C(=O)CO)[C@H]1CN(C(=Nc2cccc(OC(F)F)c2)NC#N)N=C1c1ccc(Cl)c(Cl)c1", "activation": "19%"}
    ]}
  ]
}
